Reference: PubChem BioAssay AID1159580 (chemical genetic matrix, 2015)
Several values for one entry are separate records, joined by “and”; a condition that tells them apart may be missing. Identical values can stand only once. About 2,000 (36%) of roughly 5,500 compounds were called active. Not shown: some 18% with an inconclusive outcome. No stated cut-off is given here; in the data, active means normalized growth mostly below about 0.91 (no sharp cut-off); inconclusive means no clear call, values can overlap the other calls; inactive means mostly above about 0.92. The list shows a part of the results.

Assay: chemical genetic growth profiling, strain panel (AID 1159580);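 further: tested at 20 µM; growth read once vehicle control cultures reached saturation at 30 °C; 1 = growth at the plate median or of vehicle wells; lower values mean less growth of the strain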
Settings: growth OD
[1] = S. cerevisiae deletion strains, locus YBR021W, strain FUR4, active compounds read low
[2] = S. cerevisiae deletion strains, locus YBR229C, strain ROT2, active compounds read low
[3] = S. cerevisiae deletion strains, locus YCL029C, strain bik1, active compounds read low
[4] = S. cerevisiae deletion strains, locus YDL035C, strain GPR1, active compounds read low
[5] = S. cerevisiae deletion strains, locus YDL074C, strain BRE1, active compounds read low
[6] = S. cerevisiae deletion strains, locus YDL101C, strain DUN1, active compounds read low
[7] = S. cerevisiae deletion strains, locus YDL185W, strain tfp1, active compounds read low
[8] = S. cerevisiae deletion strains, locus YDL192W, strain arf1, active compounds read low
[9] = S. cerevisiae deletion strains, locus YDR101C, strain arx1, active compounds read low
[10] = S. cerevisiae deletion strains, locus YDR162C, strain NBP2, active compounds read low
[11] = S. cerevisiae deletion strains, locus YDR318W, strain mcm21, active compounds read low
[12] = S. cerevisiae deletion strains, locus YDR388W, active compounds read low
[13] = S. cerevisiae deletion strains, locus YDR502C, strain sam2, active compounds read low
[14] = S. cerevisiae deletion strains, locus YEL061C, strain CIN8, active compounds read low
[15] = S. cerevisiae deletion strains, locus YER110C, active compounds read low
[16] = S. cerevisiae deletion strains, locus YER155C, strain BEM2, active compounds read low
[17] = S. cerevisiae deletion strains, locus YER167W, strain BCK2, active compounds read low
[18] = S. cerevisiae deletion strains, locus YGL078C, strain dbp3, active compounds read low
[19] = S. cerevisiae deletion strains, locus YGL086W, strain mad1, active compounds read low
[20] = S. cerevisiae deletion strains, locus YGL248W, strain PDE1, active compounds read low
[21] = S. cerevisiae deletion strains, locus YGR135W, strain pre9, active compounds read low
[22] = S. cerevisiae deletion strains, locus YGR252W, strain gcn5, active compounds read low
[23] = S. cerevisiae deletion strains, locus YHR030C, strain SLT2, active compounds read low
[24] = S. cerevisiae deletion strains, locus YHR079C, strain IRE1 (second series), active compounds read low
[25] = S. cerevisiae deletion strains, locus YHR094C, strain hxt1, active compounds read low
[26] = S. cerevisiae deletion strains, locus YHR129C, strain ARP1, active compounds read low
[27] = S. cerevisiae deletion strains, locus YHR200W, strain rpn10, active compounds read low
[28] = S. cerevisiae deletion strains, locus YIL066C, strain RNR3, active compounds read low
[29] = S. cerevisiae deletion strains, locus YIL073C, strain SPO22, active compounds read low
[30] = S. cerevisiae deletion strains, locus YIL125W, strain kgd1, active compounds read low
[31] = S. cerevisiae deletion strains, locus YIR030C, strain dcg1, active compounds read low
[32] = S. cerevisiae deletion strains, locus YJL095W, strain BCK1, active compounds read low
[33] = S. cerevisiae deletion strains, locus YJL134W, strain LCB3, active compounds read low
[34] = S. cerevisiae deletion strains, locus YJL168C, strain set2, active compounds read low
[35] = S. cerevisiae deletion strains, locus YJL187C, strain SWE1 (second series), active compounds read low
[36] = S. cerevisiae deletion strains, locus YJR043C, strain POL32, active compounds read low
[37] = S. cerevisiae deletion strains, locus YKL009W, strain mrt4, active compounds read low
[38] = S. cerevisiae deletion strains, locus YKL068W, active compounds read low
[39] = S. cerevisiae deletion strains, locus YKL085W, strain MDH1 (second series), active compounds read low
[40] = S. cerevisiae deletion strains, locus YKL085W, strain MDH1, active compounds read low
[41] = S. cerevisiae deletion strains, locus YKL190W, strain CNB1, active compounds read low
[42] = S. cerevisiae deletion strains, locus YKR001C, strain vps1, active compounds read low
[43] = S. cerevisiae deletion strains, locus YLR039C, strain RIC1, active compounds read low
[44] = S. cerevisiae deletion strains, locus YLR058C, strain SHM2, active compounds read low
[45] = S. cerevisiae deletion strains, locus YLR102C, strain apc9, active compounds read low
[46] = S. cerevisiae deletion strains, locus YLR262C, strain YPT6, active compounds read low
[47] = S. cerevisiae deletion strains, locus YLR268W, strain sec22, active compounds read low
[48] = S. cerevisiae deletion strains, locus YLR330W, strain CHS5, active compounds read low
[49] = S. cerevisiae deletion strains, locus YLR342W, strain FKS1 (second series), active compounds read low
[50] = S. cerevisiae deletion strains, locus YLR371W, strain rom2, active compounds read low
[51] = S. cerevisiae deletion strains, locus YLR418C, strain cdc73, active compounds read low
[52] = S. cerevisiae deletion strains, locus YML016C, strain PPZ1, active compounds read low
[53] = S. cerevisiae deletion strains, locus YML032C, strain rad52, active compounds read low
[54] = S. cerevisiae deletion strains, locus YML124C, strain tub3, active compounds read low
[55] = S. cerevisiae deletion strains, locus YMR078C, strain ctf18, active compounds read low
[56] = S. cerevisiae deletion strains, locus YMR223W, strain ubp8, active compounds read low
[57] = S. cerevisiae deletion strains, locus YMR307W, strain GAS1, active compounds read low
[58] = S. cerevisiae deletion strains, locus YNL067W, strain RPL9B, active compounds read low
[59] = S. cerevisiae deletion strains, locus YNL233W, strain BNI4, active compounds read low
[60] = S. cerevisiae deletion strains, locus YNL250W, strain rad50, active compounds read low
[61] = S. cerevisiae deletion strains, locus YNL271C, strain bni1, active compounds read low
[62] = S. cerevisiae deletion strains, locus YNL298W, strain CLA4, active compounds read low
[63] = S. cerevisiae deletion strains, locus YNL307C, strain MCK1, active compounds read low
[64] = S. cerevisiae deletion strains, locus YNR052C, strain pop2, active compounds read low
[65] = S. cerevisiae deletion strains, locus YOL012C, strain htz1
[66] = S. cerevisiae deletion strains, locus YOL147C, strain pex11, active compounds read low
[67] = S. cerevisiae deletion strains, locus YOR061W, strain CKA2, active compounds read low
[68] = S. cerevisiae deletion strains, locus YOR069W, strain VPS5, active compounds read low
[69] = S. cerevisiae deletion strains, locus YOR136W, strain idh2, active compounds read low
[70] = S. cerevisiae deletion strains, locus YOR144C, strain elg1, active compounds read low
[71] = S. cerevisiae deletion strains, locus YOR184W, strain ser1, active compounds read low
[72] = S. cerevisiae deletion strains, locus YOR316C, strain cot1, active compounds read low
[73] = S. cerevisiae deletion strains, locus YPL055C, strain LGE1, active compounds read low
[74] = S. cerevisiae deletion strains, locus YPR119W, strain clb2, active compounds read low
[75] = S. cerevisiae deletion strains, locus YPR141C, strain kar3, active compounds read low
[76] = S. cerevisiae deletion strains, locus YPR163C, strain tif3, active compounds read low
[77] = S. cerevisiae deletion strains, locus YPR167C, strain met16, active compounds read low
[78] = S. cerevisiae deletion strains, strain wtn01, active compounds read low

Measured: normalized growth

C/C=C/c1ccc(OC)cc1
inactive: [1] 0.987 | [2] 1.01 | [3] 1.02 | [4] 1.01 | [5] 1.03 | [6] 1.03 | [7] 1.01 | [8] 1.01 | [9] 1.02 | [10] 1.02 | [11] 1 | [12] 1 | [13] 0.998 | [14] 1.01 | [15] 1.02 | [16] 1.01 | [17] 1 | [18] 0.999 | [19] 1.02 | [20] 1.01 | [21] 1 | [22] 1.01 | [23] 1.01 and 0.942 | [24] 1.01 | S. cerevisiae deletion strains, locus YHR079C, strain IRE1, active compounds read low 0.948 | [25] 1.01 | [26] 1.01 | [27] 1.01 | [28] 1.01 | [29] 1.03 | [30] 1.01 | [31] 1.02 | [32] 1.03 and 0.941 | [33] 1.01 | [34] 1.01 | [35] 1.03 | [36] 1.01 | S. cerevisiae deletion strains, locus YJR066W, strain TOR1, active compounds read low 0.902 | [37] 1.02 | [38] 1 | [39] 1.01 | [40] 1.01 | [41] 1.01 | [42] 0.998 | [43] 1.03 | [44] 1.01 | [45] 1.01 | S. cerevisiae deletion strains, locus YLR113W, strain HOG1, active compounds read low 0.91 | [46] 1.05 | [47] 1.03 | [48] 1.01 | [49] 0.986 | [50] 1.02 | [51] 0.989 | [52] 1.01 | [53] 0.99 | [54] 1.01 | [55] 1.01 | [56] 1.01 | [57] 0.968 | [58] 1.03 | S. cerevisiae deletion strains, locus YNL183C, strain NPR1, active compounds read low 0.904 | [59] 1.02 | [60] 1.02 | [61] 1 | [62] 0.988 | [63] 1 | [64] 1.01 | [65] 0.756 | [66] 1.01 | [67] 1.01 | [68] 1.01 | [69] 1.01 | [70] 1 | [71] 1.01 | S. cerevisiae deletion strains, locus YOR231W, strain MKK1, active compounds read low 0.953 | [72] 1 | [73] 1.03 | S. cerevisiae deletion strains, locus YPL256C, strain CLN2, active compounds read low 0.927 | [74] 1.01 | [75] 1.01 | [76] 1 | [77] 1.01 | [78] 1.01

COc1ccc(/C=C/c2cc(O)cc(O[C@@H]3O[C@H](CO)[C@@H](O)[C@H](O)[C@H]3O)c2)cc1O
inactive: S. cerevisiae deletion strains, locus YAL013W, strain DEP1, active compounds read low 1 | [1] 0.999 | [2] 1.01 | [3] 1.02 | [4] 1.02 | [5] 1.01 | [6] 1.02 | S. cerevisiae deletion strains, locus YDL134C, strain PPH21, active compounds read low 1.01 | [7] 1.02 | [8] 1.02 | [9] 1.01 | S. cerevisiae deletion strains, locus YDR150W, strain NUM1, active compounds read low 1.01 | [10] 1.02 | [11] 1.03 | [12] 1.01 | [13] 1.02 | [14] 1 | [15] 1.03 | [16] 0.995 | [17] 1.03 | [18] 1.02 | [19] 1.03 | [20] 1.01 | S. cerevisiae deletion strains, locus YGR078C, strain PAC10, active compounds read low 1.03 | [21] 1.01 | S. cerevisiae deletion strains, locus YGR229C, strain SMI1, active compounds read low 0.988 | [22] 1.06 | [23] 1 | [24] 1.02 | [25] 1.02 | [26] 1.01 | [27] 1.03 | [28] 1.02 | [29] 1.06 | [30] 0.999 | [31] 1.01 | [32] 1.01 | [33] 1.01 | [34] 1.01 | [35] 1.01 | [36] 1.01 | S. cerevisiae deletion strains, locus YJR075W, strain HOC1, active compounds read low 0.973 | [37] 1.03 | [38] 1.02 | [39] 1.04 | [40] 1.04 | [41] 1 | [42] 1.03 | [43] 1.04 | [44] 1.01 | [45] 1.02 | [46] 1.05 | [47] 1.02 | [48] 1.01 | [49] 1.05 | [50] 1.01 | [51] 0.987 | [52] 1.02 | [53] 1.01 | [54] 1.01 | [55] 1.02 | [56] 1.03 | S. cerevisiae deletion strains, locus YMR263W, strain SAP30, active compounds read low 1.02 | [57] 1.04 | [58] 1.01 | S. cerevisiae deletion strains, locus YNL128W, strain TEP1, active compounds read low 1.02 | S. cerevisiae deletion strains, locus YNL153C, strain GIM3, active compounds read low 1.02 | [59] 1.01 | [60] 1.03 | [61] 1.03 | [62] 1.03 | [63] 1.03 | S. cerevisiae deletion strains, locus YNL322C, strain KRE1, active compounds read low 1.01 | [64] 1.01 | S. cerevisiae deletion strains, locus YOL006C, strain TOP1, active compounds read low 1.08 | [65] 0.868 | [66] 1.01 | [67] 1.02 | [68] 1 | [69] 1.02 | [70] 1.01 | [71] 1.05 | [72] 1.02 | [73] 1.03 | S. cerevisiae deletion strains, locus YPL241C, strain CIN2, active compounds read low 1.01 | [74] 1.01 | [75] 1.03 | [76] 1.03 | [77] 1.02 | [78] 0.994 | S. cerevisiae strains, strain wild type, active compounds read low 1.01
